Bioassay records: PubChem BioAssay, National Center for Advancing Translational Sciences (NCATS)
JMJD2E inh – blocks human JMJD2E demethylase activity | 230,000 tested, 1.6% active | Potency, µM (series often up to 57.1 µM), actives largely listed as inhibitors | JMJD2E catalytic domain, FDH-coupled NADH fluorescence (FDH is formaldehyde dehydrogenase); further: nearly all actives have a fitted effect of over 50% in size
FBPA coupling cs – coupling enzyme interference in Giardia aldolase counter-screen; coupling enzyme system counterscreen, AmpLite Red fluorescence; activity change, negative = inhibition, % at 58.2 µM, hits read low; 290,000 tested, 0.67% active; in the data active means activity change below about -30%
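Coupling enzymes only (glyceraldehyde-3-phosphate) + compound, at 57.5 uM final, 10 min RT; add substrate/coupling/AmpLite Red mix, 20 min RT; fluorescence ex 525/em 598 nm. Actives flag coupling-system interference.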
ALDH1A1 inh – blocks purified human ALDH1A1 activity; P00352; Purified ALDH1A1, NADH fluorescence, propionaldehyde substrate; Potency, µM (series often up to 75.3 µM), most hits filed as inhibitors; 220,000 tested, 7.3% active; AID 1030; active means well fitted inhibition curve with a large enough effect, not every such curve was filed as active; inconclusive means small, poorly fitted or top-dose-only effect, or another doubt; inactive means no such curve, though single readings can be large or run the other way
RGS12 GoLoco inh – RGS12 GoLoco-Gai1 interaction inhibition | Gai1:RGS12 GoLoco peptide FP, rhodamine, 10 min | P63096 | Potency, µM (top dose mostly 61.6 µM), usual class: inhibitors | 230,000 tested, 0.44% active; active means well fitted inhibition curve with a large enough effect, not every such curve was filed as active; inactive means no such curve, though single readings can be large or run the other way; further: nearly all actives have a fitted effect of over 30% in size
Sfp PPTase inh – inhibitors of Bacillus subtilis Sfp phosphopantetheinyl transferase. 310,000 tested, 3.5% active. Potency, µM, actives largely listed as inhibitors. Biochemical Sfp PPTase activity, qHTS. Q9F4F7;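 further: the enzyme is Sfp with the accession as filed and its product quenches rhodamine fluorescence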
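With Hepes-Na pH 7.6 buffer containing 10 mM MgCl2, Sfp (15 nM) modified BHQ-2-YbbR (12.5 uM) using rhodamine-CoA (5 uM). Two reads 30 minutes apart at 525/598 nm yielded each well's rate.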
NPSR antag – antagonists of human neuropeptide S receptor cAMP signaling; CHO-NPSR cells, cAMP TR-FRET, antagonist mode; 220,000 tested, 1% active; AID 1461; Potency, µM (top dose mostly 38.3 µM), actives largely listed as inhibitors; Q6W5P4; further: nearly all actives have a fitted effect of over 50% in size
Target sequence (Q6W5P4 whole entry, looked up): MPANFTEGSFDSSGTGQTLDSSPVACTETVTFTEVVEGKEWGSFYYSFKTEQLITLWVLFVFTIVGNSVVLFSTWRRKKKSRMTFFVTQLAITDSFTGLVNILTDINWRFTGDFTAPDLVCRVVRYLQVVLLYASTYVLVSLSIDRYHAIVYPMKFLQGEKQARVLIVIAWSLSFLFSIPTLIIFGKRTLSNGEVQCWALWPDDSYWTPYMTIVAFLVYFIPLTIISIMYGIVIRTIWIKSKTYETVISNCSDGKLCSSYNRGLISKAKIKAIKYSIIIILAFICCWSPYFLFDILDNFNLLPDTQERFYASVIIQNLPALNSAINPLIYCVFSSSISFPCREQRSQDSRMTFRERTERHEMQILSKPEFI
A number is an active result; i = inactive; ? = inconclusive; nt = not tested or not shown. Shown are actives, neighbours in structure and some others; about 8.5% of the full set was active somewhere. Unless noted, the call rests on the fitted dose curve; in most records, active means well fitted curve in the direction sought with a large enough effect; inconclusive means small, poorly fitted or top-dose-only effect, or another doubt; inactive means no such curve, though single readings can be large; an effect the other way counts as inactive or inconclusive.

SMILES	JMJD2E inh	FBPA coupling cs	ALDH1A1 inh	RGS12 GoLoco inh	Sfp PPTase inh	NPSR antag
COc1cccc(-n2nnnc2SCC(=O)Nc2ccc(NC(C)=O)cc2)c1	nt	i	nt	nt	i	nt
Cc1ccccc1C(=O)NCc1nnc(SCC(=O)N2CCN(c3ccccc3)CC2)n1C	i	i	10µM	i	i	i
Cc1cccc(OCC(=O)NC(=S)N2CCCc3ccccc32)c1	i	nt	?	i	79µM	i
COc1ccc(/C=N/NS(=O)(=O)c2ccccc2)cc1OS(=O)(=O)c1ccccc1	i	i	?	i	i	?
O=C(CCCN1C(=O)CSc2ncccc21)N1CCN(Cc2ccccc2)CC1	i	i	22µM	i	i	i
O=C1OC(Nc2nc(-c3ccc(F)cc3)cs2)c2ccccc21 (configuration not stated)	nt	i	nt	nt	i	nt
N#CC1=C(N)n2c(s/c(=C\c3ccco3)c2=O)=C(C#N)C1c1ccco1 (configuration not stated)	?	i	22µM	i	i	i
COc1cccc(-c2ccc(SCC(=O)c3ccccc3)nn2)c1	i	i	?	i	i	i
CCN1C(=O)/C(=C2/C=Cc3cc(C)ccc3N2CC)N(C)C1=S	?	i	?	i	?	i
O=C(COC(=O)C1CC(O)CN1S(=O)(=O)c1ccc(Cl)cc1)c1ccccc1Cl (configuration not stated)	i	i	18µM	i	i	i
CCCCCCN(C(=O)CCl)c1ccccc1	i	i	nt	i	i	i
CCOc1ccc(C(=O)NCCCN2CCOCC2)cc1OCC	i	i	i	i	i	i
CC(=O)N1N=C(c2ccc(C)o2)CC1c1cccc(F)c1 (configuration not stated)	?	i	14µM	i	40µM	i
O=C(COC(=O)Cn1cnc2ccccc21)NCCc1ccc(Cl)cc1	i	i	12.6µM	i	i	i
O=C1C2C(C(=O)N1/N=C/c1ccco1)C1C=CC2C12CC2 (configuration not stated)	i	i	10µM	i	i	i
COc1ccc2c(=O)c3c(=O)n(Cc4ccco4)c(-c4cc(OC)c(OC)c(OC)c4)nc3oc2c1	i	i	i	i	?	i
Cc1ccc(-n2c(SCC(=O)N3CCOCC3)nnc2-c2ccncc2)cc1C	i	i	nt	i	i	i
Cc1cccc(N=Cc2c(O)cc(C)oc2=O)c1	?	i	?	i	i	i
COc1cc(O)oc1C=Nc1ccc(Cl)cc1Cl	i	i	14.1µM	i	i	?
CC(=O)NC(=S)NNC(=O)CCc1ccccc1	i	i	20µM	i	?	i
Cc1cc2c(cc1S(=O)(=O)N(C)Cc1ccccc1)OCC(=O)N2	nt	i	nt	nt	i	nt
Cc1noc(C)c1CSc1nc2ccccc2s1	i	i	?	i	i	i
CCOc1cc(NC(=S)Nc2cccc(OC)c2)c(OCC)cc1NC(=O)c1ccc(C)cc1	i	i	?	i	i	i
S=c1[nH]nc(-c2cccnc2)n1/N=C/c1ccc(Br)s1	i	i	?	i	i	i
CCOC(=O)c1sc(N)c(C(=O)OC)c1C	?	i	i	i	i	i
SMILES	JMJD2E inh	FBPA coupling cs	ALDH1A1 inh	RGS12 GoLoco inh	Sfp PPTase inh	NPSR antag
CC[C@](N)(CCC(=O)O)C(=O)O	i	i	i	i	i	nt
CC(=O)N1N=C(N)SC1(C)C	i	i	?	i	i	i
CN(C)S(=O)(=O)c1cccc(NC(=O)COC(=O)c2cc3ccccc3oc2=O)c1	?	i	nt	i	i	i
Cc1cc(C)c2c(CN3CCN(Cc4ccc5c(c4)OCO5)CC3)cc(=O)oc2c1C	i	i	1.58µM	i	i	?
Cc1ccc(OCC(=O)N/N=C/c2ccco2)cc1	i	i	28µM	i	i	i
Cc1ccc(C2/C(=C(/O)c3ccc(Br)cc3)C(=O)C(=O)N2Cc2ccco2)o1 (configuration not stated)	i	i	?	i	3.55µM	i
C/[N+]([O-])=C1\Cc2ccccc2C1=O	i	i	3.5µM	i	i	i
COc1ccc(-c2nc(CSCC(=O)NC3CCN(Cc4ccccc4)CC3)c(C)o2)cc1OC	nt	i	nt	nt	i	nt
COc1ccccc1NC(CC(=O)c1ccccc1)C(=O)OCC(=O)c1ccc(F)cc1 (configuration not stated)	i	i	13µM	i	?	i
COc1ccc(S(=O)(=O)N2CC(O)CC2C(=O)Nc2cccnc2)cc1 (configuration not stated)	i	i	i	i	i	i
Cc1cc(C)c(C#N)c(SCC(=O)N(C)C2CCCCC2)n1	i	i	18µM	i	i	i
COc1ccc(C)cc1NC(=O)COC(=O)c1ccc([N+](=O)[O-])o1	i	i	i	i	i	i
Cn1cc(CN2CCc3c([nH]c4ccccc34)C2C(C)(C)C)cn1 (configuration not stated)	?	i	i	i	i	i
O=C(NCc1ccco1)c1ccc2[nH]c(=O)c(=O)[nH]c2c1	nt	i	nt	nt	i	nt
O=S(=O)(c1cnc(Cl)c(Cl)c1)N1CCCc2ccccc21	i	i	3.16µM	i	?	i
O=C(CN1C(=O)COc2ccccc21)NCCCN1CCN(Cc2ccccc2)CC1	i	i	i	i	i	i
COc1ccc(C(C)=O)c2c(O)cccc12	i	-37	i	nt	i	i
Cc1ccc(C(=O)N/N=C/c2ccc(-c3ccccc3[N+](=O)[O-])o2)cn1	i	-61	i	i	?	i
CCOCCCNC(=O)c1oc2ccc3c(c2c1C)C(O)CC(C)(C)O3 (configuration not stated)	nt	i	nt	nt	i	nt
Cc1ccc(S(=O)(=O)Nc2cc(C(C)C)c(O)cc2C)cc1	i	i	2µM	i	i	i
COC(=O)c1c(-c2cccc(OC)c2)csc1N	i	i	25.1µM	i	56.2µM	i
CC(C)Sc1nc2[nH]ncc2c(=O)[nH]1	i	i	?	i	50.1µM	i
NC(=O)CSc1nccn1Cc1ccccc1	i	i	10µM	i	i	i
COC(=O)CSc1nsc(SCC(=O)OC)c1C#N	i	i	i	i	i	i
